# Assay results taken from PubChem BioAssay AID1159580 (chemical genetic matrix, 2015).
# Hit rate of the full screen: of about 5,500 compounds, about 2,000 (36%) were called active. Not shown: some 18% with an inconclusive outcome. The list shows a part of the results. A number with no mark means an inactive call. Rule as the data show it: active = normalized growth mostly below about 0.91 (no sharp cut-off); inconclusive = no clear call, values can overlap the other calls; inactive = mostly above about 0.92.
# Test: chemical genetic growth profiling, strain panel (AID 1159580);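 also: tested at 20 µM; growth read once vehicle control cultures reached saturation at 30 °C; 1 = growth at the plate median or of vehicle wells; lower values mean less growth of the strain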
# Conditions: S. cerevisiae deletion strains, growth OD
# [1] = locus YAR019C, strain CDC15, hits give low values
# [2] = locus YBL105C, strain PKC1, hits give low values
# [3] = locus YBR135W, strain CKS1, hits give low values
# [4] = locus YBR136W, strain MEC1, hits give low values
# [5] = locus YBR160W, strain CDC28, hits give low values
# [6] = locus YDL017W, strain CDC7, hits give low values
# [7] = locus YDL028C, strain MPS1, hits give low values
# [8] = locus YDL101C, strain DUN1, hits give low values
# [9] = locus YDL108W, strain KIN28, hits give low values
# [10] = locus YDL132W, strain cdc53, hits give low values
# [11] = locus YDL214C, strain PRR2, hits give low values
# [12] = locus YDR052C, strain DBF4, hits give low values
# [13] = locus YDR054C, strain cdc34, hits give low values
# [14] = locus YDR226W, strain ADK1, hits give low values
# [15] = locus YDR477W, strain SNF1, hits give low values
# [16] = locus YER123W, strain YCK3, hits give low values
# [17] = locus YER133W, strain GLC7, hits give low values
# [18] = locus YFL009W, strain cdc4, hits give low values
# [19] = locus YFL029C, strain CAK1, hits give low values
# [20] = locus YFR003C, strain YPI1, hits give low values
# [21] = locus YFR019W, strain FAB1, hits give low values
# [22] = locus YFR028C, strain CDC14, hits give low values
# [23] = locus YGR040W, strain KSS1, hits give low values
# [24] = locus YGR052W, strain FMP48, hits give low values
# [25] = locus YGR092W, strain DBF2, hits give low values
# [26] = locus YHR030C, strain SLT2, hits give low values
# [27] = locus YHR079C, strain IRE1, hits give low values
# [28] = locus YHR082C, strain KSP1, hits give low values
# [29] = locus YHR205W, strain SCH9, hits give low values
# [30] = locus YIL147C, strain SLN1, hits give low values
# [31] = locus YJL095W, strain BCK1, hits give low values
# [32] = locus YJL128C, strain PBS2, hits give low values
# [33] = locus YJL157C, strain FAR1, hits give low values
# [34] = locus YJR016C, strain ILV3, hits give low values
# [35] = locus YJR066W, strain TOR1 (second series), hits give low values
# [36] = locus YJR066W, strain TOR1, hits give low values
# [37] = locus YKL048C, strain ELM1, hits give low values
# [38] = locus YKL067W, strain YNK1, hits give low values
# [39] = locus YKL101W, strain HSL1, hits give low values
# [40] = locus YKL193C, strain SDS22, hits give low values
# [41] = locus YKL203C, strain TOR2, hits give low values
# [42] = locus YLR113W, strain HOG1, hits give low values
# [43] = locus YLR133W, strain CKI1, hits give low values
# [44] = locus YLR403W, strain SFP1, hits give low values
# [45] = locus YML070W, strain DAK1, hits give low values
# [46] = locus YMR001C, strain CDC5, hits give low values
# [47] = locus YMR205C, strain PFK2 (second series), hits give low values
# [48] = locus YMR277W, strain FCP1, hits give low values
# [49] = locus YNL006W, strain LST8, hits give low values
# [50] = locus YNL020C, strain ARK1, hits give low values
# [51] = locus YNL161W, strain CBK1, hits give low values
# [52] = locus YNL183C, strain NPR1, hits give low values
# [53] = locus YNL207W, strain RIO2, hits give low values
# [54] = locus YNL222W, strain SSU72, hits give low values
# [55] = locus YNL307C, strain MCK1 (second series), hits give low values
# [56] = locus YOL078W, strain AVO1, hits give low values
# [57] = locus YOL136C, strain PFK27, hits give low values
# [58] = locus YOR061W, strain CKA2, hits give low values
# [59] = locus YOR119C, strain RIO1, hits give low values
# [60] = locus YOR231W, strain MKK1, hits give low values
# [61] = locus YOR329C, strain SCD5, hits give low values
# [62] = locus YPL031C, strain PHO85, hits give low values
# [63] = locus YPL153C, strain RAD53, hits give low values
# [64] = locus YPL204W, strain HRR25, hits give low values
# [65] = locus YPL209C, strain IPL1, hits give low values
# [66] = locus YPL256C, strain CLN2, hits give low values
# [67] = locus YPR025C, strain CCL1, hits give low values
# [68] = locus YPR106W, strain ISR1, hits give low values
# [69] = locus YPR111W, strain DBF20, hits give low values
# [70] = strain NNK1, hits give low values
# [71] = strain TSCII, hits give low values
smiles,measurement,setting,value
CC(C)(C)NCC(O)COc1cccc2[nH]c(=O)[nH]c12 (stereo not given),normalized growth,"locus YAL040C, strain CLN3, hits give low values",1.02
same,normalized growth,"locus YCL061C, strain MRC1 (second series), hits give low values",1.01
same,normalized growth,"locus YDR150W, strain NUM1, hits give low values",1
same,normalized growth,"locus YDR363W, strain ESC2, hits give low values",1.01
same,normalized growth,"locus YER002W, strain NOP16, hits give low values",1.02
same,normalized growth,"locus YJR075W, strain HOC1, hits give low values",1.01
same,normalized growth,"locus YMR263W, strain SAP30, hits give low values",1
same,normalized growth,"locus YNL175C, strain NOP13, hits give low values",1.03
same,normalized growth,"locus YNL197C, strain WHI3, hits give low values",1.02
same,normalized growth,"locus YNL224C, strain SQS1, hits give low values",0.991
same,normalized growth,"locus YNL322C, strain KRE1, hits give low values",1.03
same,normalized growth,"locus YOR083W, strain WHI5 (second series), hits give low values",0.988
same,normalized growth,"locus YPL241C, strain CIN2, hits give low values",1
N#C/C(=N/Nc1ccc(F)cc1)C(=O)c1ccccc1,normalized growth,[1],0.853 (active)
same,normalized growth,[2],0.855 (active)
same,normalized growth,[3],0.842 (active)
same,normalized growth,[4],0.844 (active)
same,normalized growth,[5],0.862 (active)
same,normalized growth,[6],0.858 (active)
same,normalized growth,[7],0.859 (active)
same,normalized growth,[8],0.903 (active)
same,normalized growth,[9],0.859 (active)
same,normalized growth,[10],0.906
same,normalized growth,[11],0.913
same,normalized growth,[12],0.84 (active)
same,normalized growth,[13],0.853 (active)
same,normalized growth,[14],0.832 (active)
same,normalized growth,[15],0.756
same,normalized growth,[16],0.794
same,normalized growth,[17],0.885
same,normalized growth,[18],0.842 (active)
same,normalized growth,[19],0.841 (active)
same,normalized growth,[20],0.854 (active)
same,normalized growth,[21],0.913
same,normalized growth,[22],0.855 (active)
same,normalized growth,[23],0.693
same,normalized growth,[24],0.98
same,normalized growth,[25],0.769
same,normalized growth,[26],0.704 (active)
same,normalized growth,[27],0.826
same,normalized growth,[28],0.762
same,normalized growth,[29],0.799
same,normalized growth,[30],0.842 (active)
same,normalized growth,[31],0.731
same,normalized growth,[32],0.942
same,normalized growth,[33],0.907
same,normalized growth,[34],0.84 (active)
same,normalized growth,[35],0.836
same,normalized growth,[36],0.654
same,normalized growth,[37],0.895
same,normalized growth,[38],0.872
same,normalized growth,[39],0.839
same,normalized growth,[40],0.873 (active)
same,normalized growth,[41],0.883
same,normalized growth,[42],0.804 (active)
same,normalized growth,[43],0.815
same,normalized growth,[44],0.721
same,normalized growth,[45],0.854
same,normalized growth,[46],0.841 (active)
same,normalized growth,[47],0.821
same,normalized growth,[48],0.85 (active)
same,normalized growth,[49],0.853 (active)
same,normalized growth,[50],0.819
same,normalized growth,[51],0.863 (active)
same,normalized growth,[52],0.657
same,normalized growth,[53],0.83 (active)
same,normalized growth,[54],0.87 (active)
same,normalized growth,[55],0.795
same,normalized growth,[56],0.852 (active)
same,normalized growth,[57],0.885
same,normalized growth,[58],0.849
same,normalized growth,[59],0.783
same,normalized growth,[60],0.736
same,normalized growth,[61],0.868 (active)
same,normalized growth,[62],0.701
same,normalized growth,[63],0.757
same,normalized growth,[64],0.653 (active)
same,normalized growth,[65],0.876 (active)
same,normalized growth,[66],0.747 (active)
same,normalized growth,[67],0.863 (active)
same,normalized growth,[68],0.886 (active)
same,normalized growth,[69],0.862 (active)
same,normalized growth,[70],0.883 (active)
same,normalized growth,[71],0.844 (active)
N#C/C(=N/Nc1ccccc1)C(=O)c1ccccc1OC(F)(F)F,normalized growth,[1],0.922
same,normalized growth,[2],0.912
same,normalized growth,[3],0.91
same,normalized growth,[4],0.917
same,normalized growth,[5],0.916
same,normalized growth,[6],0.918
same,normalized growth,[7],0.918
same,normalized growth,[8],0.93
same,normalized growth,[9],0.912
same,normalized growth,[10],0.909
same,normalized growth,[11],0.877
same,normalized growth,[12],0.928
same,normalized growth,[13],0.922
same,normalized growth,[14],0.901
same,normalized growth,[15],0.88
same,normalized growth,[16],0.831
same,normalized growth,[17],0.898
same,normalized growth,[18],0.91
same,normalized growth,[19],0.919
same,normalized growth,[20],0.918
same,normalized growth,[21],0.903
same,normalized growth,[22],0.906
same,normalized growth,[23],0.853
same,normalized growth,[24],0.883
same,normalized growth,[25],0.797
same,normalized growth,[26],0.841 (active)
same,normalized growth,[27],0.853
same,normalized growth,[28],0.9
same,normalized growth,[29],0.901
same,normalized growth,[30],0.912
same,normalized growth,[31],0.891
same,normalized growth,[32],0.89
same,normalized growth,[33],0.883
same,normalized growth,[34],0.918
same,normalized growth,[35],0.879
same,normalized growth,[36],0.885
same,normalized growth,[37],0.883
same,normalized growth,[38],0.895
same,normalized growth,[39],0.876
same,normalized growth,[40],0.919
same,normalized growth,[41],0.913
same,normalized growth,[42],0.816 (active)
same,normalized growth,[43],0.87
same,normalized growth,[44],0.837
same,normalized growth,[45],0.879
same,normalized growth,[46],0.92
same,normalized growth,[47],0.91
same,normalized growth,[48],0.912
same,normalized growth,[49],0.915
same,normalized growth,[50],0.866
same,normalized growth,[51],0.915
same,normalized growth,[52],0.92
same,normalized growth,[53],0.905
same,normalized growth,[54],0.913
same,normalized growth,[55],0.893
same,normalized growth,[56],0.913
same,normalized growth,[57],0.845
same,normalized growth,[58],0.885
same,normalized growth,[59],0.909
same,normalized growth,[60],0.857
same,normalized growth,[61],0.922
same,normalized growth,[62],0.842
same,normalized growth,[63],0.882
same,normalized growth,[64],0.802
same,normalized growth,[65],0.915
same,normalized growth,[66],0.881
same,normalized growth,[67],0.919
same,normalized growth,[68],0.926
same,normalized growth,[69],0.904
same,normalized growth,[70],0.914
same,normalized growth,[71],0.902
